The campaign covered roughly 1,600 compounds. About 420 (26%) were called active. Roughly 40% stayed inconclusive and do not appear here. The call rests on the fitted dose curve; in most records, active means well fitted inhibition curve with a large enough effect; inconclusive means small, poorly fitted or top-dose-only effect; inactive means flat fitted curve, though single readings scatter. Only a selection was taken, and actives are over-represented in it overall.
Assay: qHTS for Inhibitors of TGF-b: Cytotox Counterscreen for Cherry Picks; further: nearly all actives have a fitted effect of over 70% in size
Conditions: HepG2 CAGA-GFP viability, ATP luminescence, 18 h, cells stimulated with TGF-beta, 500 pg/mL; series mostly up to 46.1 µM; activity, negative = cytotoxicity: at the top concentration
Excerpt: TGF-b is a main component in the TGF-b signaling pathway which plays diverse roles in cellular and development pathways. TGF-b is mediated by transcription factors called "Smads". Although the Smad-dependent pathway is the primary canonical TGF-b signaling mode, TGF-b1 can also activate alternative signaling pathways, including those involving MAPK (ERK, JNK and p38). This interaction may mediate or enhance Smad-dependent responses, or can exert Smad-independent effects. The complexity of this signaling cascade allows the TGF-b superfamily to perform unique, overlapping or redundant functions. We believe that targeting the TGF-beta pathway at the Smad-transcription factor level may eliminate the consequences of disrupting the entire pathway and offer specificity without affecting other signaling pathways. Smad3 is the primary transducer of TGF-b's signals and Smad3 regulates many functions attributed to TGF-b signaling. We hypothesize that Smad3 inhibitors will selectively eliminate Smad3-specific TGF-beta signals without undesired off-target effects. We aim to identify Smad3-small molecule antagonists using a quantitative high throughput screening (qHTS) approach. A high-throughput assay was developed to screen the NIH Molecular Libraries Small Molecule Repository (MLSMR). This is a cell based assay, where TGF-b is tagged with GFP. This is a counterscreen that evaluates the cytotoxicity of the compounds that were identified as hits in the primary cell-based screen (AID 588855). MH087449NIH Chemical Genomics Center [NCGC] NIH Molecular Libraries Probe Centers Network [MLPCN] MLPCN Grant: MH087449 Assay Submitter (PI): Sushil Rane, National Institute of Diabetes and Kidney Diseases
Suspensions of trypsinized HEPG2 CAGA-GFP cells were dispensed into white, tissue culture-treated, solid 1536-well plates at 5uL/well (1000 cells/well final concentration) in DMEM medium supplemented with 1% FBS. Plates were incubated at 37 degrees C for 2 hours, after which 23 nL of compounds or DMSO were delivered to each well using a pin tool. One uL of recombinant TGF-beta in DMEM (1% FBS) was then dispensed (500 pg/mL final concentration), and plates were incubated at 37 degrees C for 18 hours. Two uL of CellTiter Glo (Promega), a luminescence-based viability reagent, was dispensed, followed by a 10 minute room temperature incubation. The plates were then measured on a PerkinElmer ViewLux plate reader for luminescence (clear filter) using a 5 second exposure. The %Activity was determined from the corrected luminescence values. Wells containing media only (no cells) were used to normalize %Activity of identified toxic compounds; media-only wells corresponded to 100%Activity (complete cell-killing), while DMSO-dosed cell controls were used to normalize 0%Activity (no toxicity). Concentration-response curves were fitted to the signals arising from the resulting luminescence. The concentration-effect curves were then classified based on curve quality (r2), response magnitude and degree of measured activity, and compounds were subsequently categorized based on their curve class.
Potency means the concentration at half of the fitted maximal effect.

| SMILES | Potency | activity, negative = cytotoxicity |
| --- | --- | --- |
| CN(C(=O)c1cccc(NC(=O)Cc2cccc([N+](=O)[O-])c2)c1)C1CCCCC1 |  | -11.1% (inactive) |
| Cc1ccc(S(=O)(=O)Nc2ccc3c(c2)C(=O)N([C@H](C)CO)C[C@@H](C)[C@@H](CN(C)C(=O)Nc2cccc4ccccc24)O3)cc1 |  | -28.8% (inactive) |
| CC[C@H]1CN2CCc3cc(OC)c(OC)cc3[C@@H]2C[C@@H]1C[C@H]1NCCc2cc(OC)c(OC)cc21 | 3.66 µM (active) |  |
| O=C(NC1=CC(=O)c2ccccc2C1=O)c1ccccc1 | 8.2 µM (active) |  |
| FC(F)(F)c1ccccc1Cc1c(-c2ccccc2)nc2c3ccccc3ccn12 |  | -27.2% (inactive) |
| COc1ccc2nc(N3CCN(C(=O)c4ccc([N+](=O)[O-])o4)CC3)sc2c1 | 23.1 µM (active) |  |
| Cc1ccnc(NC(=O)C2CCN(S(=O)(=O)c3c(C)c(C)cc(C)c3C)CC2)c1 | 11.6 µM (active) |  |
| CN(c1ccccc1)S(=O)(=O)c1ccc(C(=O)N2CCN(c3ccccc3Cl)CC2)cc1 |  | -8.45% (inactive) |
| COc1ccc(C)cc1S(=O)(=O)N1CCN(S(=O)(=O)c2cc(C(=O)O)ccc2C)CC1 |  | 2.15% (inactive) |
| COc1cc(NC(=O)c2ccccc2NS(=O)(=O)c2ccc(Cl)s2)cc(OC)c1 | 8.2 µM (active) |  |
| O=C(Nc1nnc(S(=O)(=O)N2CCCCCC2)s1)c1cccc(Br)c1 | 7.31 µM (active) |  |
| O=c1[nH]c(CCl)nc2cc(-c3ccc(Cl)cc3)sc12 | 23.1 µM (active) |  |
| Cc1cccc2sc(N(CCCN(C)C)C(=O)CCS(=O)(=O)c3ccccc3)nc12 | 18.4 µM (active) |  |
| Cc1ccc(C)c(S(=O)(=O)N2CCN(CC(=O)Nc3ccc([N+](=O)[O-])cc3)CC2)c1 |  | -22.4% (inactive) |
| OCCCNc1nccc(-c2cc(Nc3cccc(Cl)c3)ncn2)n1 | 0.651 µM (active) |  |
| CN(C)c1nc(=Nc2cccc(Cl)c2)ss1 |  | -14.9% (inactive) |
| COc1cc(NC(=O)c2[nH]cnc2C(N)=O)cc(C(=O)Nc2cccc(C(F)(F)F)c2)c1 | 20.6 µM (active) |  |
| CCCc1cc(-c2n[nH]c(=S)n2CC)c2ccccc2n1 |  | 3.2% (inactive) |
| COc1ccc(-c2onc(C)c2-c2ccc3c(c2)OCCO3)c(O)c1 |  | -22.4% (inactive) |
| Cc1cc(C)cc(N(CC(=O)N2CC=C(c3ccccc3)CC2)S(=O)(=O)c2c(C)noc2C)c1 |  | -22.1% (inactive) |

| SMILES | Potency | activity, negative = cytotoxicity |
| --- | --- | --- |
| COC(=O)COc1cccc2c(=O)n(CC(=O)NCc3ccccc3)ccc12 |  | -2.86% (inactive) |
| Clc1ccc2c(c1)C1=C(C(c3ccncc3)O2)C(c2ccc(Br)cc2)n2ncnc2N1 (centres undefined) |  | -17.4% (inactive) |
| COc1cccc2sc(N(CCCN(C)C)C(=O)CCS(=O)(=O)c3ccccc3)nc12 | 13 µM (active) |  |
| c1ccc2cc3c(NCCN4CCOCC4)ccnc3cc2c1 | 18.4 µM (active) |  |
| CC(=O)c1cccc(-c2cnc3c(NC=O)cc(-c4ccc(N(C)C)cc4)cn23)c1 |  | -21.9% (inactive) |
| Cc1cccc(NC(=O)c2nc(S(=O)(=O)Cc3ccccc3)ncc2Cl)c1 | 4.61 µM (active) |  |
| O=C(Nc1ccc(Cl)cc1)Nc1nnc(/C=C/c2ccccc2)s1 |  | -16.4% (inactive) |
| CC1CCc2c(nc3ncnn3c2Nc2ccc(OC(F)(F)F)cc2)C1 (centres undefined) |  | -6.61% (inactive) |
| Fc1cc(F)c2nc(Nc3nc4c(F)cccc4s3)sc2c1 |  | -21.5% (inactive) |
| COc1ccc(CC(=O)Nc2ccccc2NC(=O)c2ccco2)cc1OC |  | 8.69% (inactive) |
| Cn1c(=O)n(C)c2cc(S(=O)(=O)N3CCCc4ccccc43)ccc21 |  | -7.71% (inactive) |
| CCOC(=O)C1=C(N)N(c2ccc(C)cc2)C2=C(C(=O)CCC2)C1c1cccs1 (centres undefined) |  | -23.3% (inactive) |
| Cc1ccc(CN2CC(N3CCC(Cc4ccccc4)CC3)CS2(=O)=O)cc1 (centres undefined) |  | -20.7% (inactive) |
| Cc1cccc(CS(=O)(=O)c2ncc(Cl)c(C(=O)Nc3ccc(F)cc3)n2)c1 | 10.3 µM (active) |  |
| Cc1ccc(S(=O)(=O)Nc2nc3ccccc3nc2N2CCc3ccccc3C2)cc1 |  | -22.6% (inactive) |
| O=C(/C(=C/c1cccc(Cl)c1)c1nc2ccccc2[nH]1)c1ccccc1 | 6.51 µM (active) |  |
| CN(C)CCNC(=O)c1ccc(Cl)c2cc3ccccc3nc12 | 2.59 µM (active) |  |
| COc1cccc(CNc2nc(NCc3ccccc3OC)nc3ccsc23)c1 | 16.4 µM (active) |  |
| COc1cc(CC(=O)Nc2nc(-c3ccc(F)c(F)c3)cs2)cc(OC)c1OC | 9.2 µM (active) |  |
